# Measured values from PubChem BioAssay (NCI).
# The panel holds about 83,000 compounds, 20% with a hit somewhere; the sample as a whole holds those more often.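 The test compound was applied at a single concentration to cells in 96-well plates for 48 hours, and percent growth was recorded.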 The source made the active and inactive calls. How the source made its calls: active means growth percent below 10; inactive means the rest.
# System: IGROV1 ovarian
# Assay: NCI-60 one-dose screen, 48 h (100 = growth as untreated, 0 = no growth, -100 = all killed)
# Conditions: 10 µM unless noted
row,Structure (SMILES),growth
1,O=c1c2cc(Br)cc(Br)c2nc(-c2ccc(Cl)cc2)n1/N=C\c1ccccc1F,39.1% (inactive)
2,O=C(O)CSc1ccc(NCc2oc(CO)cc(=O)c2O)cc1,105% (inactive)
3,O=C(c1ccccc1)C1OC1C(=O)c1ccccc1 (configuration not stated),24.6% (inactive)
4,CS(=O)(=O)c1ccc(C(=O)Nc2ccc(Cl)c(-c3ccccn3)c2)c(Cl)c1,25.2% (inactive)
5,COc1ccccc1/C=N\Nc1ccc([N+](=O)[O-])cn1,102% (inactive)
6,CCN1C(=O)N(CC)C2C1N=C(SC)N2/N=C/C=C/c1ccccc1OC (configuration not stated),22.2% (inactive)
7,O=C(c1ccccc1)C(CCc1ccccn1)CCc1ccccn1,93.2% (inactive)
8,C=C[C@H]1CCC/C=C/[C@@H]2C[C@H](O)C[C@H]2[C@H](O)/C=C/C(=O)O1,-0.584% (active)
9,CCN1C(=O)N(CC)C2C1NC(=O)N2/N=C/C=C/c1ccccc1 (configuration not stated),53.2% (inactive)
10,O=[N+]([O-])c1ccc(N/N=C/c2ccccc2O)nc1,18.6% (inactive)
11,C#CCNc1nc(NCCNC(=O)CCl)nc(N(C)CCCCc2ccccc2)n1,78.9% (inactive)
12,O=S1(=O)NCCCN1CCNc1nccc(-c2c(-c3cccc(O)c3)nc3sccn23)n1,56.7% (inactive)
13,OC(CCCCCCCCC(O)CN1CCc2ccccc2C1)CN1CCc2ccccc2C1 (configuration not stated),95.1% (inactive)
14,CCCCCCCCCCCCNC(=O)N[C@H](C(=O)N[C@H]1/C=C/CCNC(=O)/C=C/[C@H](C)NC1=O)C(C)C,-32.9% (active)
15,COc1ccccc1-[n+]1cc(-c2ccc(-c3ccccc3)cc2)n2c1CCCCC2,16.6% (inactive)
16,O=C(CCl)N1c2ccccc2Oc2ccc3ccccc3c21,-70.2% (active)
17,C=C(c1ccc(C(=O)NCCCn2ccnc2)cc1)c1cc2c(cc1C)C(C)(C)CCC2(C)C,7.28% (active)
18,COc1cc(CN2CCC(N3CCCC3=O)c3ccccc32)cc(OC)c1OC (configuration not stated),90.5% (inactive)
19,CC(=O)Nc1ccc(/C=N/N2CCCCCC2)cc1,111% (inactive)
20,CCCCc1nc(Cl)c(C2CC(c3ccc(S(N)(=O)=O)cc3)=NN2c2cc(Cl)cc(Cl)c2)[nH]1 (configuration not stated),65.6% (inactive)

row,Structure (SMILES),growth
1,O=C1NN(C(=O)c2ccccc2)C(c2ccc(Cl)c(Cl)c2)=C/C1=C\c1ccccc1[N+](=O)[O-],19.3% [6.75 µM] (inactive)
2,O=C(NNC(=O)c1cccc(Cl)c1)c1ccccc1,115% (inactive)
3,Cc1c(C(N)=O)sc2ncn(CC(=O)NN=C3CCCCC3)c(=O)c12,135% (inactive)
4,Clc1cc(Cl)cc(-c2cnc3nonc3n2)c1,94.9% (inactive)
5,CCOC(=O)Cn1c(-c2nonc2NC(=O)c2ccccc2F)nc2ccccc21,46.3% (inactive)
6,COc1ccc(C(=O)O)cc1.[Ag],110% (inactive)
7,COc1cccc(C2C(C#N)=C(N)Oc3cc4c(cc32)OCO4)c1 (configuration not stated),21.6% (inactive)
8,C=CCOC(=O)C1=C(C)NC2=C(C(=O)CCC2)C1c1ccc(F)cc1 (configuration not stated),99.2% (inactive)
9,COc1cc(CN(c2ccc(C)cc2)C2OC(=O)c3ccccc32)cc(OC)c1OC (configuration not stated),46.2% (inactive)
10,CN1C(=O)C(C(=O)/C=C/c2ccccc2C(=O)O)C(=O)N(C)C1=O,119% (inactive)
11,CC1(C)OC2OC3C(CN)OC(c4ccccc4)OC3C2O1 (configuration not stated),121% (inactive)
12,O=S(=O)(Cc1ccc(Cl)cc1Cl)c1ccc(Cl)cc1,36.1% (inactive)
13,COC(=O)OC1C(O[C@H]2C[C@H]3[C@@H]4CC=C5C[C@@H](O)CC[C@]5(C)[C@H]4CC[C@]3(C)[C@H]2[C@H](C)C(=O)CCC(C)C)OCC(O)C1OC1OCC(O)C(O)C1OC(=O)c1ccc(OC)cc1 (some centres not stated),29.5% (inactive)
14,CC(C)c1ccc2c(c1)CCC1C2CCCC1(C)NCc1ccccc1 (configuration not stated),84.2% (inactive)
15,CC(=O)C1CCC2C3CC(C)=C4CC(O)CCC4(C)C3CCC12C (configuration not stated),104% (inactive)
16,CC(CN1CCN(CC(C)Nc2ccnc3cc(Cl)ccc23)CC1)Nc1ccnc2cc(Cl)ccc12 (configuration not stated),28.2% (inactive)
17,C=CCOC(=O)C1=C(C)NC2=C(C(=O)CC(C)(C)C2)C1c1ccc(OC)cc1 (configuration not stated),105% (inactive)
18,CCCCCCCC/C=C/CCCCCCCC1=NC(C)(C)CN1c1ccccc1,101% (inactive)
19,COc1ccc2c(c1)N(Cc1ccc(Cl)cc1)CCC2N1CCCC1=O (configuration not stated),13.2% (inactive)

# System: OVCAR-3 ovarian
# Assay: as above
# Conditions: 10 µM unless noted
row,Structure (SMILES),growth
1,O=c1c2cc(Br)cc(Br)c2nc(-c2ccc(Cl)cc2)n1/N=C\c1ccccc1F,56.4% (inactive)
2,O=C(c1ccccc1)C1OC1C(=O)c1ccccc1 (configuration not stated),35.2% (inactive)
3,COc1ccccc1/C=N\Nc1ccc([N+](=O)[O-])cn1,117% (inactive)
4,CCN1C(=O)N(CC)C2C1N=C(SC)N2/N=C/C=C/c1ccccc1OC (configuration not stated),-18.9% (active)
5,O=C(c1ccccc1)C(CCc1ccccn1)CCc1ccccn1,103% (inactive)
6,C=C[C@H]1CCC/C=C/[C@@H]2C[C@H](O)C[C@H]2[C@H](O)/C=C/C(=O)O1,-62.7% (active)
7,CCN1C(=O)N(CC)C2C1NC(=O)N2/N=C/C=C/c1ccccc1 (configuration not stated),7.58% (active)
8,O=[N+]([O-])c1ccc(N/N=C/c2ccccc2O)nc1,69.1% (inactive)
9,C#CCNc1nc(NCCNC(=O)CCl)nc(N(C)CCCCc2ccccc2)n1,94.3% (inactive)
10,O=S1(=O)NCCCN1CCNc1nccc(-c2c(-c3cccc(O)c3)nc3sccn23)n1,73.3% (inactive)
11,OC(CCCCCCCCC(O)CN1CCc2ccccc2C1)CN1CCc2ccccc2C1 (configuration not stated),107% (inactive)
12,COc1ccccc1-[n+]1cc(-c2ccc(-c3ccccc3)cc2)n2c1CCCCC2,9.07% (active)
13,O=C(CCl)N1c2ccccc2Oc2ccc3ccccc3c21,-95.1% (active)
14,C=C(c1ccc(C(=O)NCCCn2ccnc2)cc1)c1cc2c(cc1C)C(C)(C)CCC2(C)C,25.7% (inactive)
15,CC(=O)Nc1ccc(/C=N/N2CCCCCC2)cc1,99.4% (inactive)
16,O=C1NN(C(=O)c2ccccc2)C(c2ccc(Cl)c(Cl)c2)=C/C1=C\c1ccccc1[N+](=O)[O-],15.9% [6.75 µM] (inactive)
17,O=C(NNC(=O)c1cccc(Cl)c1)c1ccccc1,115% (inactive)

row,Structure (SMILES),growth
1,Cc1c(C(N)=O)sc2ncn(CC(=O)NN=C3CCCCC3)c(=O)c12,107% (inactive)
2,Clc1cc(Cl)cc(-c2cnc3nonc3n2)c1,36% (inactive)
3,CCOC(=O)Cn1c(-c2nonc2NC(=O)c2ccccc2F)nc2ccccc21,56.7% (inactive)
4,COc1ccc(C(=O)O)cc1.[Ag],99.7% (inactive)
5,COc1cccc(C2C(C#N)=C(N)Oc3cc4c(cc32)OCO4)c1 (configuration not stated),-38.6% (active)
6,C=CCOC(=O)C1=C(C)NC2=C(C(=O)CCC2)C1c1ccc(F)cc1 (configuration not stated),109% (inactive)
7,COc1cc(CN(c2ccc(C)cc2)C2OC(=O)c3ccccc32)cc(OC)c1OC (configuration not stated),6.21% (active)
8,CN1C(=O)C(C(=O)/C=C/c2ccccc2C(=O)O)C(=O)N(C)C1=O,110% (inactive)
9,O=S(=O)(Cc1ccc(Cl)cc1Cl)c1ccc(Cl)cc1,1.54% (active)
10,COC(=O)OC1C(O[C@H]2C[C@H]3[C@@H]4CC=C5C[C@@H](O)CC[C@]5(C)[C@H]4CC[C@]3(C)[C@H]2[C@H](C)C(=O)CCC(C)C)OCC(O)C1OC1OCC(O)C(O)C1OC(=O)c1ccc(OC)cc1 (some centres not stated),58.1% (inactive)
11,CC(C)c1ccc2c(c1)CCC1C2CCCC1(C)NCc1ccccc1 (configuration not stated),80.4% (inactive)
12,CC(=O)C1CCC2C3CC(C)=C4CC(O)CCC4(C)C3CCC12C (configuration not stated),113% (inactive)
13,CC(CN1CCN(CC(C)Nc2ccnc3cc(Cl)ccc23)CC1)Nc1ccnc2cc(Cl)ccc12 (configuration not stated),-7.9% (active)
14,C=CCOC(=O)C1=C(C)NC2=C(C(=O)CC(C)(C)C2)C1c1ccc(OC)cc1 (configuration not stated),107% (inactive)
15,CCCCCCCC/C=C/CCCCCCCC1=NC(C)(C)CN1c1ccccc1,90.8% (inactive)
16,COc1ccc2c(c1)N(Cc1ccc(Cl)cc1)CCC2N1CCCC1=O (configuration not stated),43.8% (inactive)
